In PubChem BioAssay AID1159580 (chemical genetic matrix, 2015):
Among all 5,500 compounds or so, about 2,000 (36%) were called active. About 18% were inconclusive and are not listed. Rule as the data show it: active = normalized growth mostly below about 0.91 (no sharp cut-off); inconclusive = no clear call, values can overlap the other calls; inactive = mostly above about 0.92. This is one part of the list.

Assay: chemical genetic growth profiling, strain panel (AID 1159580);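 also: tested at 20 µM; growth read once vehicle control cultures reached saturation at 30 °C; 1 = growth at the plate median or of vehicle wells; lower values mean less growth of the strain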
Conditions: growth OD

Measured: normalized growth

CC(=O)N(O)CCCCCNC(=O)CCC(=O)N(O)CCCCCNC(=O)CCC(=O)N(O)CCCCCN
active: S. cerevisiae deletion strains, locus YNL209W, strain ssb2, stronger effect = lower value 0.917 | S. cerevisiae deletion strains, locus YOR106W, strain vam3, stronger effect = lower value 0.844
inactive: S. cerevisiae deletion strains, locus YJR066W, strain TOR1, stronger effect = lower value 0.95 | S. cerevisiae deletion strains, locus YJR075W, strain HOC1, stronger effect = lower value 1.01 | S. cerevisiae deletion strains, locus YKL009W, strain mrt4, stronger effect = lower value 1.01 | S. cerevisiae deletion strains, locus YKL068W, stronger effect = lower value 1.05 | S. cerevisiae deletion strains, locus YKL085W, strain MDH1 (second series), stronger effect = lower value 1.02 | S. cerevisiae deletion strains, locus YKL085W, strain MDH1, stronger effect = lower value 1.02 | S. cerevisiae deletion strains, locus YKL160W, strain elf1, stronger effect = lower value 0.998 | S. cerevisiae deletion strains, locus YKL190W, strain CNB1, stronger effect = lower value 1.01 | S. cerevisiae deletion strains, locus YKR001C, strain vps1, stronger effect = lower value 0.966 | S. cerevisiae deletion strains, locus YKR026C, strain gcn3, stronger effect = lower value 1.03 | S. cerevisiae deletion strains, locus YKR091W, strain srl3, stronger effect = lower value 1.01 | S. cerevisiae deletion strains, locus YLL001W, strain dnm1, stronger effect = lower value 0.991 | S. cerevisiae deletion strains, locus YLL026W, stronger effect = lower value 0.997 | S. cerevisiae deletion strains, locus YLL041C, strain sdh2, stronger effect = lower value 1 | S. cerevisiae deletion strains, locus YLR027C, strain aat2, stronger effect = lower value 1 | S. cerevisiae deletion strains, locus YLR039C, strain RIC1, stronger effect = lower value 0.997 | S. cerevisiae deletion strains, locus YLR058C, strain SHM2, stronger effect = lower value 1.01 | S. cerevisiae deletion strains, locus YLR102C, strain apc9, stronger effect = lower value 1.03 | S. cerevisiae deletion strains, locus YLR113W, strain HOG1, stronger effect = lower value 1.14 | S. cerevisiae deletion strains, locus YLR221C, strain rsa3, stronger effect = lower value 1.04 | S. cerevisiae deletion strains, locus YLR258W, strain gsy2, stronger effect = lower value 1.02 | S. cerevisiae deletion strains, locus YLR262C, strain YPT6 (second series), stronger effect = lower value 0.995 | S. cerevisiae deletion strains, locus YLR262C, strain YPT6, stronger effect = lower value 1.08 | S. cerevisiae deletion strains, locus YLR268W, strain sec22, stronger effect = lower value 0.981 | S. cerevisiae deletion strains, locus YLR320W, strain mms22, stronger effect = lower value 1.07 | S. cerevisiae deletion strains, locus YLR330W, strain CHS5, stronger effect = lower value 1.01 | S. cerevisiae deletion strains, locus YLR342W, strain FKS1 (second series), stronger effect = lower value 0.854 | S. cerevisiae deletion strains, locus YLR342W, strain FKS1, stronger effect = lower value 0.958 | S. cerevisiae deletion strains, locus YLR357W, strain rsc2, stronger effect = lower value 0.882 | S. cerevisiae deletion strains, locus YLR370C, strain arc18, stronger effect = lower value 1 | S. cerevisiae deletion strains, locus YLR371W, strain rom2, stronger effect = lower value 1.02 | S. cerevisiae deletion strains, locus YLR384C, strain iki3, stronger effect = lower value 0.991 | S. cerevisiae deletion strains, locus YLR418C, strain cdc73, stronger effect = lower value 0.864 | S. cerevisiae deletion strains, locus YML016C, strain PPZ1, stronger effect = lower value 1.01 | S. cerevisiae deletion strains, locus YML032C, strain rad52, stronger effect = lower value 1.06 | S. cerevisiae deletion strains, locus YML120C, strain ndi1, stronger effect = lower value 0.993 | S. cerevisiae deletion strains, locus YML124C, strain tub3, stronger effect = lower value 1.03 | S. cerevisiae deletion strains, locus YMR058W, strain fet3, stronger effect = lower value 1.02 | S. cerevisiae deletion strains, locus YMR078C, strain ctf18, stronger effect = lower value 1.04 | S. cerevisiae deletion strains, locus YMR125W, strain sto1, stronger effect = lower value 1.06 | S. cerevisiae deletion strains, locus YMR129W, stronger effect = lower value 1.01 | S. cerevisiae deletion strains, locus YMR205C, strain PFK2, stronger effect = lower value 1.03 | S. cerevisiae deletion strains, locus YMR223W, strain ubp8, stronger effect = lower value 0.998 | S. cerevisiae deletion strains, locus YMR231W, strain pep5, stronger effect = lower value 0.983 | S. cerevisiae deletion strains, locus YMR307W, strain GAS1, stronger effect = lower value 0.809 | S. cerevisiae deletion strains, locus YNL067W, strain RPL9B, stronger effect = lower value 0.999 | S. cerevisiae deletion strains, locus YNL071W, strain lat1, stronger effect = lower value 1.04 | S. cerevisiae deletion strains, locus YNL128W, strain TEP1, stronger effect = lower value 1.01 | S. cerevisiae deletion strains, locus YNL153C, strain GIM3, stronger effect = lower value 0.99 | S. cerevisiae deletion strains, locus YNL183C, strain NPR1, stronger effect = lower value 0.995 | S. cerevisiae deletion strains, locus YNL233W, strain BNI4, stronger effect = lower value 0.987 | S. cerevisiae deletion strains, locus YNL248C, strain rpa49, stronger effect = lower value 1.08 | S. cerevisiae deletion strains, locus YNL250W, strain rad50, stronger effect = lower value 1.08 | S. cerevisiae deletion strains, locus YNL271C, strain bni1, stronger effect = lower value 0.978 | S. cerevisiae deletion strains, locus YNL298W, strain CLA4, stronger effect = lower value 1 | S. cerevisiae deletion strains, locus YNL307C, strain MCK1, stronger effect = lower value 1.03 | S. cerevisiae deletion strains, locus YNL322C, strain KRE1 (second series), stronger effect = lower value 1.01 | S. cerevisiae deletion strains, locus YNR049C, strain mso1, stronger effect = lower value 1.01 | S. cerevisiae deletion strains, locus YNR052C, strain pop2, stronger effect = lower value 1.01 | S. cerevisiae deletion strains, locus YOL012C, strain htz1 1.51 | S. cerevisiae deletion strains, locus YOL147C, strain pex11, stronger effect = lower value 1.02 | S. cerevisiae deletion strains, locus YOR001W, strain rrp6, stronger effect = lower value 0.96 | S. cerevisiae deletion strains, locus YOR061W, strain CKA2, stronger effect = lower value 0.996 | S. cerevisiae deletion strains, locus YOR069W, strain VPS5, stronger effect = lower value 1.01 | S. cerevisiae deletion strains, locus YOR070C, strain gyp1, stronger effect = lower value 1.01 | S. cerevisiae deletion strains, locus YOR080W, strain dia2, stronger effect = lower value 0.996 | S. cerevisiae deletion strains, locus YOR083W, strain WHI5, stronger effect = lower value 0.958 | S. cerevisiae deletion strains, locus YOR136W, strain idh2, stronger effect = lower value 1.03 | S. cerevisiae deletion strains, locus YOR144C, strain elg1, stronger effect = lower value 1.02 | S. cerevisiae deletion strains, locus YOR184W, strain ser1, stronger effect = lower value 0.999 | S. cerevisiae deletion strains, locus YOR231W, strain MKK1, stronger effect = lower value 1.04 | S. cerevisiae deletion strains, locus YOR265W, strain rbl2, stronger effect = lower value 1 | S. cerevisiae deletion strains, locus YOR270C, strain vph1, stronger effect = lower value 0.964 | S. cerevisiae deletion strains, locus YOR290C, strain snf2, stronger effect = lower value 1.02 | S. cerevisiae deletion strains, locus YOR316C, strain cot1, stronger effect = lower value 1.04 | S. cerevisiae deletion strains, locus YPL051W, strain arl3, stronger effect = lower value 1.07 | S. cerevisiae deletion strains, locus YPL078C, strain atp4, stronger effect = lower value 0.985 | S. cerevisiae deletion strains, locus YPL106C, strain sse1, stronger effect = lower value 0.953 | S. cerevisiae deletion strains, locus YPL240C, strain hsp82, stronger effect = lower value 1.01 | S. cerevisiae deletion strains, locus YPL256C, strain CLN2, stronger effect = lower value 1.09 | S. cerevisiae deletion strains, locus YPR119W, strain clb2, stronger effect = lower value 1.04 | S. cerevisiae deletion strains, locus YPR141C, strain kar3, stronger effect = lower value 1.05 | S. cerevisiae deletion strains, locus YPR163C, strain tif3, stronger effect = lower value 1.03 | S. cerevisiae deletion strains, locus YPR167C, strain met16, stronger effect = lower value 1.04 | S. cerevisiae deletion strains, strain wtn01, stronger effect = lower value 0.998 | S. cerevisiae strains, strain wild type, stronger effect = lower value 1.01
